Here are results for 13 compounds from PubChem BioAssay (NCATS).

A short description of assay [1]: Natriuretic polypeptide receptor (hNpr1) antagonism - Pilot counterscreen GloSensor control cell line (AID 1347045; calls by dose curve; further: series mostly up to about 38 µM). In outline: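 HEK293 cells carrying the GloSensor cGMP sensor (GIP/pGS-40F) were loaded with 2% GloSensor reagent for 2 h, exposed to compounds for 30 min, and then stimulated with 50 uM sodium nitroprusside for 20 min at room temperature.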
For assay [2], the target named is Atrial natriuretic peptide receptor 1 (Homo sapiens) (UniProt P16066). Briefly: Natriuretic polypeptide receptor (hNpr1) antagonism - Pilot screen (AID 1347049; calls by dose curve;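 further: agonist-evoked cGMP luminescence read 20 min after hNppA addition; series mostly up to about 58 µM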). In outline: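 Readout is cGMP-driven firefly luciferase luminescence in HEK293 cells carrying hNpr1 and a PDE5-domain GloSensor, read before and 20 min after 0.1 nM hNppA stimulation. Cells had 2% substrate reagent for 2 h and test compound for 30 min.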

For assay [3], the target named is Atrial natriuretic peptide receptor 2 (Homo sapiens) (UniProt P20594). Briefly: Natriuretic polypeptide receptor (hNpr2) antagonism - Pilot subtype selectivity assay (AID 1347050; calls by dose curve). Put shortly:
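Pilot selectivity screen against hNpr2: HEK293 cGMP-sensor cells are treated with LOPAC1280 compounds, then with hNppC peptide at 1 nM final. The cGMP-driven luminescence change over 20 min at room temperature is the read-out.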

The nature of assay [4]: NS1 protein of Zika virus - qHTS assay to identify small molecule inhibitors in human HEK 293 cells (AID 1347053). Further: series mostly up to about 46 µM; nearly all actives have a fitted effect of over 55% in size. In outline: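 HEK 293; 20 h pre-culture, 37 C/5% CO2; cpd 1 h pre-infection; ZIKV MR766, MOI = 0.5, 24 h, 37 C; TR-FRET NS1 readout (two anti-NS1 Abs); norm. to no-virus vs infected.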
Assay [5] has as its target T1, Tyrosine-protein phosphatase non-receptor type substrate 1 (Homo sapiens) + Leukocyte surface antigen CD47 (Homo sapiens) (UniProt P78324+Q08722). Briefly: CD47-SIRPalpha protein protein interaction - LANCE assay qHTS validation (AID 1347057; active means well fitted curve in the direction sought with a large enough effect in the signal ratio, with a control signal flat, not every such curve was filed as active; the % refers to the signal ratio; further: series mostly up to about 38 µM). Put shortly: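 First, His-tagged CD47 and Eu-labelled anti-His antibody met the compound for 30 min; next, site-specifically biotinylated SIRPalpha was added for 30 min; finally streptavidin-APC was added before reading the TR-FRET ratio.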
Background: Time-resolved FRET reads energy transfer from a long-lived donor to a nearby acceptor.

Assay [6] addresses T1, Tyrosine-protein phosphatase non-receptor type substrate 1 (Homo sapiens) + Leukocyte surface antigen CD47 (Homo sapiens). Briefly: CD47-SIRPalpha protein protein interaction - HTRF assay qHTS validation (AID 1347058; active means well fitted curve in the direction sought with a large enough effect in the signal ratio, not every such curve was filed as active; the % refers to the signal ratio;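 further: recombinant soluble extracellular CD47 with His tag and biotinylated SIRPalpha domains; series mostly up to about 38 µM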). In outline: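 TR-FRET read (Ch1/Ch2 ratio) of soluble extracellular CD47 and Avi-biotinylated SIRPalpha domains in PBS pH 7.4 with 0.05% IGEPAL; 7-point compound titration. Sequential 30 min room-temperature steps; non-biotinylated SIRPalpha as control inhibitor.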

Assay [7] has the same target. Briefly: CD47-SIRPalpha protein protein interaction - Alpha assay qHTS validation (AID 1347059).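 Further: bead proximity luminescence from CD47 binding SIRPalpha after compound preincubation with SIRPalpha.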 In outline: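 Binding is measured by AlphaScreen proximity: Ni-NTA acceptor beads capture His-CD47, streptavidin donor beads capture biotin-SIRPalpha. Each of three additions (SIRPalpha with compound, CD47, beads) incubates 30 min at room temperature protected from light.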
A general note: qHTS replaces the single test concentration by a dilution series.

In assay [8] the target is Parathyroid hormone/parathyroid hormone-related peptide receptor (Homo sapiens) (UniProt Q03431). Briefly: qHTS for PTHR1 Agonists: Optimization Screen against the NCGC LOPAC library (AID 1347079).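 Further: GloSensor cAMP luminescence in HEK-293 GP2 cells expressing human PTHR1 with IBMX.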 Put shortly: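 Compounds were tested across a qHTS titration. PTHR1-expressing GP2 cells report cAMP rises via GloSensor luminescence after 1 hr compound exposure at 37C with IBMX present.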

The nature of assay [9]: qHTS of pediatric cancer cell lines to identify multiple opportunities for drug repurposing: Primary screen for TC32 cells (AID 1347089). Further: nearly all actives have a fitted effect of over 60% in size. In outline: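 qHTS, TC32, 48 h drug treatment, CellTiter-Glo luminescence as a proxy for metabolically active cells; primary top concentration 46 µM (MIPE 11-pt, NPC 8-pt); confirmatory 11-pt.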
Assay [10] can be described thus: qHTS of pediatric cancer cell lines to identify multiple opportunities for drug repurposing: Primary screen for DAOY cells (AID 1347090). Further: nearly all actives have a fitted effect of over 55% in size. Further: potency means the concentration at half of the fitted maximal effect. Put shortly: (§1)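 Cell viability, CellTiter-Glo luminescence; 500-1,000 cells/well, 8- or 11-point titration, 48 h compound exposure at 37 degrees C, 5% CO2. Controls: DMSO neutral, bortezomib 2.3 µM final as positive.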
Assay [11] in a line: qHTS of pediatric cancer cell lines to identify multiple opportunities for drug repurposing: Primary screen for SJ-GBM2 cells (AID 1347091). Further: potency means the concentration at half of the fitted maximal effect. In outline:
as §1

Assay [12] is described as follows: P-glycoprotein substrates identified in KB-8-5-11 adenocarcinoma cell line, qHTS therapeutic library screen (AID 1346987). Further: nearly all actives have a fitted effect of over 65% in size. Further: potency means the concentration at half of the fitted maximal effect. In outline:
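KB-8-5-11: colchicine-selected sub-line of KB-3-1 over-expressing P-gp; assay medium lacked colchicine. 72 h drug exposure at 37 degree C, CellTiter-Glo.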

Assay [13] in a line: qHTS of pediatric cancer cell lines to identify multiple opportunities for drug repurposing: Primary screen for NB-EBc1 cells (AID 1347095). Further: potency means the concentration at half of the fitted maximal effect. In outline:
(§2)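 Quantitative HTS format: each compound titrated (MIPE 11 points from 0.78 nM, NPC 8 points from 0.59 nM) onto cells plated 5 hours earlier. After 48 h at 37 degrees C, CellTiter-Glo luminescence was recorded.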

The nature of assay [14]: qHTS of pediatric cancer cell lines to identify multiple opportunities for drug repurposing: Primary screen for U-2 OS cells (AID 1347096). Further: nearly all actives have a fitted effect of over 50% in size. In outline:
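Cells (500-1,000/well) rested 5 h, then received compounds for 48 h; metabolically active cells were measured by CellTiter-Glo luminescence. Final concentrations spanned up to 46 µM (MIPE, 11-point) or 0.59 nM-46 µM (NPC, 8-point) in primary screens, 11-point in follow-ups.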

A short description of assay [15]: qHTS of pediatric cancer cell lines to identify multiple opportunities for drug repurposing: Primary screen for A673 cells (AID 1347092). Further: nearly all actives have a fitted effect of over 45% in size. Further: potency means the concentration at half of the fitted maximal effect. In outline: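 Luminescence from CellTiter-Glo, taken after 15 min at room temperature, served as the proxy for metabolically active cells following 48 h treatment. Both potency and efficacy were taken from curves fitted to the titration data.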

The nature of assay [16]: qHTS of pediatric cancer cell lines to identify multiple opportunities for drug repurposing: Primary screen for SK-N-MC cells (AID 1347093). Further: potency means the concentration at half of the fitted maximal effect. Put shortly:
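Metabolically active cells were quantified by ATP-dependent luminescence (CellTiter-Glo, 15 min at room temperature) following 48 h treatment. Cells had been plated at 500-1,000 per well and settled for 5 h beforehand.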

Assay [17] in a line: qHTS of pediatric cancer cell lines to identify multiple opportunities for drug repurposing: Primary screen for BT-37 cells (AID 1347094). Further: potency means the concentration at half of the fitted maximal effect. Put shortly: as §2

Inconclusive results are not listed. The source made the active and inactive calls. Unless noted, the call rests on the fitted dose curve; in most records, active means well fitted curve in the direction sought with a large enough effect; inconclusive means small, poorly fitted or top-dose-only effect, or another doubt; inactive means no such curve, though single readings can be large; an effect the other way counts as inactive or inconclusive.

T1 sequence (P78324 whole entry, looked up): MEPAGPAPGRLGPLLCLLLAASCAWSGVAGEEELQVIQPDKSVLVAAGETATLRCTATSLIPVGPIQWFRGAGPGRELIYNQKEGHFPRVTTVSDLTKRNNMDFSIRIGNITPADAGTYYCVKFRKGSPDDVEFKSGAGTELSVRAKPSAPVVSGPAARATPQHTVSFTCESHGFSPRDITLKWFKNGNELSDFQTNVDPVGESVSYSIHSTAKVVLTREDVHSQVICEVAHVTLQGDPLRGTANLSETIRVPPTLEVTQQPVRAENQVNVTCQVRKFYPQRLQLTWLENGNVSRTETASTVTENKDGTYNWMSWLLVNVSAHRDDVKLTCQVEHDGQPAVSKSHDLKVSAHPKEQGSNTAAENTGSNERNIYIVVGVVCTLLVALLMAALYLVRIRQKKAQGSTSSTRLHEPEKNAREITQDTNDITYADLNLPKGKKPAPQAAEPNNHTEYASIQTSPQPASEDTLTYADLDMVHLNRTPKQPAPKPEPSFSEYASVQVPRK
T1 sequence (Q08722 whole entry, looked up): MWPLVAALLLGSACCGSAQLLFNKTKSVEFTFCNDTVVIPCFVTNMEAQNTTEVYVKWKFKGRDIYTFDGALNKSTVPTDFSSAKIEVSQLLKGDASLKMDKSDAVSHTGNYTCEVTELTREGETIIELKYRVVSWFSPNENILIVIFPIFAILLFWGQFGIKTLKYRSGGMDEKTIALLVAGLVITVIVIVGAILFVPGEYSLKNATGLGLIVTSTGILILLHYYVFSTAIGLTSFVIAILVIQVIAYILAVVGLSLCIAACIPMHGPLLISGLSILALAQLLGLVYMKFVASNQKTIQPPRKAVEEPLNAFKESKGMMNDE
Chain of Atrial natriuretic peptide receptor 2 (Homo sapiens) (P20594 whole entry, looked up): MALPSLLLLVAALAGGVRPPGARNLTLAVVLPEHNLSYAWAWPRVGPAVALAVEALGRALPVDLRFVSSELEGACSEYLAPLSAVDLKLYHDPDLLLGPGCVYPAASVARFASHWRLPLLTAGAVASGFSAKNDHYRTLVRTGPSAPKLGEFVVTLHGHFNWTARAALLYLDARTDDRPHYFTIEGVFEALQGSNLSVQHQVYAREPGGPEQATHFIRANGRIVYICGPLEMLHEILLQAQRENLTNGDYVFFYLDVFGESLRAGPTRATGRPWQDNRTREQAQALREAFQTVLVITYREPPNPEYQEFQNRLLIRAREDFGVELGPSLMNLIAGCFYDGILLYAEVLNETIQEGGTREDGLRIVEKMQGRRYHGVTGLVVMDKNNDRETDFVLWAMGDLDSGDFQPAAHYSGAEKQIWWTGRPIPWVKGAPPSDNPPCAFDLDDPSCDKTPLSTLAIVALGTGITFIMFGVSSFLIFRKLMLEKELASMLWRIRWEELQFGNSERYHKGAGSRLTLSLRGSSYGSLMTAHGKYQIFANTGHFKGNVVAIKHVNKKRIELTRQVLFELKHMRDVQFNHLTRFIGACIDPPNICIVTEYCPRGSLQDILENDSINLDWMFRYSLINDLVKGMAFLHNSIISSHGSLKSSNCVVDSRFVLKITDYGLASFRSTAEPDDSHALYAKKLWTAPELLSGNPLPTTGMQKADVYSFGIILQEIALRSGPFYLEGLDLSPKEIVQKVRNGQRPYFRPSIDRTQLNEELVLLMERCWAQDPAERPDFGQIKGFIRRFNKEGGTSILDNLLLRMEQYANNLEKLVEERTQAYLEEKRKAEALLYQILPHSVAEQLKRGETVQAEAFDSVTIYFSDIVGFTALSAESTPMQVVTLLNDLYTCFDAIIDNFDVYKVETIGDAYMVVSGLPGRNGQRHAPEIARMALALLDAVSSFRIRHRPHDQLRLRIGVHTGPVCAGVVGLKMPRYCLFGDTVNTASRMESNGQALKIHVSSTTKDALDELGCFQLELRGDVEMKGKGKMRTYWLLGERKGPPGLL
Chain of Parathyroid hormone/parathyroid hormone-related peptide receptor (Homo sapiens) (Q03431 whole entry, looked up): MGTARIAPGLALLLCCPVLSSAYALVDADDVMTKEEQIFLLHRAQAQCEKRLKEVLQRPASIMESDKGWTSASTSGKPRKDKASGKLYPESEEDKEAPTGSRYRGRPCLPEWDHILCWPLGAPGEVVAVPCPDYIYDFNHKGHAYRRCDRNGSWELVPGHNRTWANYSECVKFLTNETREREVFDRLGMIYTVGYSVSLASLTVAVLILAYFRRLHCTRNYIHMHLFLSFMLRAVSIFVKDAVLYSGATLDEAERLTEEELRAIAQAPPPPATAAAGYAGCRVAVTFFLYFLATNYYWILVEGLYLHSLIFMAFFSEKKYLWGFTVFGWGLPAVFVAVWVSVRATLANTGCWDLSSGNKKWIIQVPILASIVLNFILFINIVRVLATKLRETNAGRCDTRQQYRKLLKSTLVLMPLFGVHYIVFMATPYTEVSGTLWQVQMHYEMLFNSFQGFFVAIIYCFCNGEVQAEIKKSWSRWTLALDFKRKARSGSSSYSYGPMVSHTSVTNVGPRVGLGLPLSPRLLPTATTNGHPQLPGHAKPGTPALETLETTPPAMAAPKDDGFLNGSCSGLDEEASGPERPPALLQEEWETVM
Chain of Atrial natriuretic peptide receptor 1 (Homo sapiens) (P16066 whole entry, looked up): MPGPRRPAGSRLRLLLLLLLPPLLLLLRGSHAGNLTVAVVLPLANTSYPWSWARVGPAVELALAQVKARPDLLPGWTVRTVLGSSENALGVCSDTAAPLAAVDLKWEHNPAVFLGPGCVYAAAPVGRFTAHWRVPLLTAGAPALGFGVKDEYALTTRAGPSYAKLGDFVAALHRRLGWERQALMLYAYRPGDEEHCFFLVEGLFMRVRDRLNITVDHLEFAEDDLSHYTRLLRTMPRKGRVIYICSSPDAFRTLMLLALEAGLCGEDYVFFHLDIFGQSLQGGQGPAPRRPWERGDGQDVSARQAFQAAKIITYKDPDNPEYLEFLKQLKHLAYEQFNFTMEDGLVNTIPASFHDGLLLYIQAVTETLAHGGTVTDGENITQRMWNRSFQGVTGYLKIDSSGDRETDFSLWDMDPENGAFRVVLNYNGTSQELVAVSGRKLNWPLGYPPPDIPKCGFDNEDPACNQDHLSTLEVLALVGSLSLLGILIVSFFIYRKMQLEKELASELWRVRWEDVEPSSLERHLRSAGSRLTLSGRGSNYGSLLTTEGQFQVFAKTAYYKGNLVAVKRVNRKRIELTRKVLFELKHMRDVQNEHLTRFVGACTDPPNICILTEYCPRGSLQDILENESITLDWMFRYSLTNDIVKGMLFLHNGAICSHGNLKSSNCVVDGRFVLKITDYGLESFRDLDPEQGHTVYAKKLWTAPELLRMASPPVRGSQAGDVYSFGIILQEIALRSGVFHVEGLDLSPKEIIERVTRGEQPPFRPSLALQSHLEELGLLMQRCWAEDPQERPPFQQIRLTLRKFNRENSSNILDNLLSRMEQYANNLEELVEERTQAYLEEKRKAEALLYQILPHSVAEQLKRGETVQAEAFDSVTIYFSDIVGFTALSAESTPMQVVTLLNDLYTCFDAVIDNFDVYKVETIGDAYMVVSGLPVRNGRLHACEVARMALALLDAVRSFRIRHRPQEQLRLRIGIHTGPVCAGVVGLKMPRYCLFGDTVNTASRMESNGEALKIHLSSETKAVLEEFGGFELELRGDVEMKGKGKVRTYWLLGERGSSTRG

For `CC[C@H](C)C(=O)O[C@H]1CCC=C2C=C[C@H](C)[C@H](CC[C@@H]3C[C@@H](O)CC(=O)O3)[C@H]21`, the compound was called inactive in assay [1], in assay [2], in assay [3], in [5], in [6] and in [8]. The Potency entry in assay [4] and in assay [7] was “inactive” throughout.

On to `CNCCC(Oc1ccccc1C)c1ccccc1` (configuration not stated), for which the compound was classed as inactive in [1], in assay [3], in [5], in assay [6] and in assay [8]. The Potency result in assay [4] and in [7] was “inactive” each time.

With `C#C[C@]1(OC(C)=O)CC[C@H]2[C@@H]3CCC4=C[C@@H](OC(C)=O)CC[C@@H]4[C@H]3CC[C@@]21C`, the Potency entry in [4], in [9], in assay [10] and in assay [11] was “inactive” in each case.

With `C[C@@H]1CN(CCCn2c3ccccc3c3ccccc32)C[C@H](C)N1`, the Potency in assay [12] is 14.6 µM (active). Further, the Potency entry in assay [10], in [13] and in assay [14] was “inactive” throughout.

`CC[C@@H](CO)NCCN[C@@H](CC)CO`: the Potency result in assay [4], in [9], in assay [10], in [11], in [15] and in assay [16] was “inactive” throughout. In addition, the Potency result in assay [17], in [13] and in assay [14] was “inactive” each time.

Take `CCCn1c(=O)[nH]c(=O)c2[nH]cnc21`: the compound was called inactive in assay [1], in assay [2], in assay [3], in assay [5], in assay [6] and in [8]. Besides, the Potency result in assay [4] and in assay [7] was “inactive” in each case.

`O=C(CCCN1CCC(O)(c2ccc(Br)cc2)CC1)c1ccc(F)cc1`: the Potency result in assay [4], in [9], in assay [10], in assay [15], in assay [16] and in [13] was “inactive” in each case. Also, the Potency result in assay [14] was “inactive”. For the same compound, the results for the Potency in [11] and in assay [17] were 21.1 µM (active) and 0.001 µM (active), respectively.

For `CCCCCCC[N+](CC)(CC)CCCCc1ccc(Cl)cc1`, in assay [12], the Potency entry was “inactive”. Besides, the Potency in [10] is 26.6 µM (active); in [11] it was 10.6 µM (active); in assay [15], 3.35 µM (active); in assay [16], 3.35 µM (active); in [17], 8.71 µM (active); in [13], 10.6 µM (active).

For `CCCCCCCCCCOCC(O)CN` (configuration not stated), the Potency result in assay [12], in assay [10] and in assay [14] was “inactive” in each case. Besides, the Potency in assay [15] was 21.1 µM (active).

As to `CC(CCc1ccccc1)NCC(O)c1ccc(O)c(C(N)=O)c1` (configuration not stated), the call in assay [2], in [3], in [5], in [6] and in assay [8] was inactive. The Potency result in assay [4] and in [7] was “inactive” each time.

As for `O=C(Nc1ccc(Cl)c(Cl)c1)C1CC1`, the Potency result in [4], in assay [9], in assay [10], in [11], in assay [15] and in [16] was “inactive” throughout. For the same compound, the Potency result in assay [17] and in assay [13] was “inactive” each time.

As to `COc1ccc(CN2CCN(C(c3ccc(F)cc3)c3ccc(F)cc3)CC2)c(OC)c1OC`, the Potency is 23.1 µM (active) in assay [12] and 21.1 µM (active) in assay [15]. For the same compound, the Potency result in assay [10] was “inactive”.

With `CC(C)C[C@H]1C(=O)N2CCC[C@H]2[C@]2(O)O[C@](NC(=O)[C@@H]3C=C4c5cccc6[nH]c(Br)c(c56)C[C@H]4N(C)C3)(C(C)C)C(=O)N12`, the compound was classed as inactive in assay [2], in assay [3] and in assay [8]. Besides, in assay [7], the Potency entry was “inactive”.
